Experimental data from ChEMBL document CHEMBL4513216, “Probing the Open Global Health Chemical Diversity Library for Multistage-Active Starting Points for Next-Generation Antimalarials” (ACS Infect Dis, 2020).
The campaign covered roughly 68,000 compounds. About 2,700 (4%) showed an effect of 50% or more. This excerpt belongs to a sample that is enriched for strong results.

test system: Plasmodium berghei; assay: Screen against P. berghei liver stage (PbLuc), transformed with Luciferase, at 2uM; type: functional, HepG2; conditions: tested at 2 uM

Compound | INHIBITION [%]
CC(C)CC(C)NCCCN1CCCN(C)CC1 (stereo unspecified) | 19.13
COc1ccc(C(=O)NCc2ccco2)nn1 | 65.1
Cc1cc(C)n(CC2CN(CCOc3ccc(C#N)cc3)CCO2)n1 (stereo unspecified) | 13.24
COc1ccc2c(c1)C1(CCN(Cc3cnn(C)c3)CC1)N(C)CC2 | 21.14
COCCS(=O)(=O)Nc1ccc(-n2cncn2)c(F)c1 | 3.33
CSc1ccc(CNc2ccccc2CN2CCC(O)CC2)cc1 | 50.03
CCC(Nc1nnnn1-c1ccccc1)C(=O)Nc1nc(C)cs1 (stereo unspecified) | -13.81
OC(CNCc1nnc2ccccn12)c1ccc2c(c1)OCO2 (stereo unspecified) | 31.54
CCC(O)CN1CCN(C(=O)C2(c3ccc(C)c(OC)c3)CC2)CC1 (stereo unspecified) | -10.44
NC(=O)CN1CCC(C(=O)NCCn2cc(Cl)cn2)CC1 | -10.84
Cc1cc(C(=O)NCCCn2nccc2C2CC2)c(=O)[nH]c1C | 49.45
COc1ccc(C(=O)NC2CC2)c(OC2CCN(C(C)CO)CC2)c1 (stereo unspecified) | -8.53
O=C(c1ccnc(-n2cnnc2)c1)N1CCCC2(CCNC2)C1 (stereo unspecified) | 7.67
CN1C[C@@H](n2cnc(-c3ccccc3)c2-c2nccn2C)C[C@H]1C(=O)O | 28.07
CSCC(=O)N1CCC(Oc2cccc(C)c2)CC1 | 10.91
Cc1nc(Nc2ccccn2)cc(N2CCN(S(C)(=O)=O)CC2)n1 | 18.99
CC(C)c1csc(C2CCCN(C(=O)Cn3ccccc3=O)C2)n1 (stereo unspecified) | 54.92
CN1CCc2cc(C(=O)N(C)C)c(NCC3CC3)nc2CC1 | 23.97
CCOC(=O)c1sc2ccsc2c1CNC(=O)CCOC | 27.47
COc1ccc(CN2CCC[C@@H]3CN(C(=O)c4ccco4)C[C@@H]32)cc1 | -24.31
Cc1nc(CN2CCN(C(=O)CCc3ccco3)CC2)cs1 | 60.09
Cc1nn(-c2ccccc2)c(C)c1CNC(=O)NC1CC(=O)N(C)C1 (stereo unspecified) | 62.39
O=C(Nc1ccc(N2CCCC2)nc1)N1CCc2sccc2C1 | -19.54
NCc1ccc(Oc2ccc(F)c(F)c2)cc1C(F)(F)F | 30.1
CC(C)(C)C(=O)NCCC(=O)NS(=O)(=O)c1cccc(C#N)c1 | -49
CCc1nc(C2CCCN2C(=O)c2ccc(N3CCCC3)nn2)no1 (stereo unspecified) | 63.46

Compound | INHIBITION [%]
COc1cc(C)nc(N2CCN(C(=O)COCC(F)(F)F)CC2)n1 | 51.21
O=C1CCN(C(=O)C2(c3ccc(F)cc3)CCOCC2)CCN1 | 63.46
COCCN1C[C@H]2CCN(C(C)=O)CC[C@H]2S1(=O)=O | 43.05
N#Cc1ccc(N2CCC3(CC2)CC(Oc2cccnc2)CO3)cc1 (stereo unspecified) | 38.49
CN(CCCNS(=O)(=O)N1CCC2(CC1)OCCO2)c1ccccc1 | 0.12
O=C(NCCCN1CCOCC1)c1ccc(-n2ccc3ccccc32)s1 | 28.31
c1csc(-c2nc(CNCCn3cccn3)cs2)c1 | 4.18
CC(C)c1nn(C)c(N(C)C)c1CNCc1ccc2c(c1)OCCO2 | 66.2
CC1c2ncc(COCC3CC3)n2CCN1C(=O)c1ccnn1C (stereo unspecified) | 21.67
CCCS(=O)(=O)N1CC[C@H]2O[C@@H](c3nc(C)no3)CC[C@H]21 | -71.5
CC1CN(Cc2nc(Cc3ccccc3F)no2)CCN1C (stereo unspecified) | 17.25
CC(C)C(=O)N1CC2(CCN(CC(C)(C)C)CC2)C1 | 50.72
Fc1ccccc1-c1nnn(CCCc2nn[nH]n2)n1 | -1.29
CCNc1ncc(C(=O)NCc2csc(-c3ncccn3)n2)cn1 | -27.47
O=C(C1CCCCO1)N1CCc2ncnc(NCc3ccon3)c2CC1 (stereo unspecified) | 59.58
O=C(NC[C@]1(O)CCN(Cc2ccccc2F)C[C@H]1O)c1c[nH]cn1 | 38.96
CCc1noc(C)c1C(=O)N1CCCN(Cc2cscn2)CC1 | -2.47
CCCS(=O)(=O)c1ccc(N2CCN(Cc3ccccc3)CC2)nn1 | 27.54
COCCNC(=O)Nc1ccc(-n2cncn2)c(F)c1 | 0.26
CC(=O)N1C[C@H]2CCCN(Cc3ccc(C)o3)[C@H]2C1 | -41.73
Cc1ncc(CN2CCCC(c3nc4ccccc4n3C(C)C)C2)s1 (stereo unspecified) | 61.57
CC(C)OCC(=O)N1CCCN(Cc2ccc(C#N)cc2)CC1 | 2.08
Cn1cnc2c1C(COCC1CCOCC1)CN(C(=O)c1ccco1)C2 (stereo unspecified) | -39.19
O=C(NCCCO)Nc1cccc(Cl)c1F | -5.28
O=C1NCCCc2c1oc1ccc(O)c(CN3CCOCC3)c21 | 10.49
CSc1ccc(OC(C)C(=O)Nc2c(C)n[nH]c2C)cc1 (stereo unspecified) | 3.5

Compound | INHIBITION [%]
COCc1ncc(CN2CCC3(CCNC(=O)CC3)CC2)cn1 | 53.55
c1ccc(Cn2cc3c(n2)C(CNCC2CCOCC2)OCC3)nc1 (stereo unspecified) | 26.66
O=C(C1CCCOC1)N1CCCCc2ccccc21 (stereo unspecified) | 16.09
CN(C)CCN1CCO[C@@H]2CN(C(=O)Cc3ccsc3)CC[C@@H]2C1 | -19.51
Nc1cc(N2CCCC(COc3ccc(F)cc3)C2)nc(N)n1 (stereo unspecified) | 17.48
CCN(CC1CCOC1)C(=O)Nc1ccc(N2CCOCC2)nc1 (stereo unspecified) | -25.45
O=C([C@H]1C[C@H]2OCC[C@H]2N(C(=O)c2ccccn2)C1)N1CCCCO1 | 62.1
CCC(CO)N(Cc1ccco1)Cc1c(C)nn(C)c1Cl (stereo unspecified) | -10.67
Cc1noc(C)c1CC(=O)N1CCCN(Cc2cscn2)CC1 | 25.74
CCCN1C[C@@H]2CC[C@H]1CN(Cc1cccc(O)c1)C2 | -1.63
Cc1nc2cc(O)nn2c(C)c1CCC(=O)NCCCC(C)C | 37.68
Cc1cc(CN2CC[C@H]3C[C@H](c4nc(C5CC5)cs4)O[C@@H]3C2)no1 | 35.84
c1ccc(-c2nc(CN3CCn4c(nnc4C4CC4)C3)cs2)cc1 | 34.39
Cc1nc(C)c(S(=O)(=O)NC(=O)c2ccsc2)s1 | 68.08
CC(O)(CN1CCN(CCO)CC1)c1cccc(C(F)(F)F)c1 (stereo unspecified) | -27.62
CCO[C@@H]1CC[C@H]2[C@H]1OCCN2C(=O)CC1=CCCCC1 | -32.82
COCCN(Cc1ccncc1)C(=O)C1COc2c(cccc2OC)C1 (stereo unspecified) | 45.82
Cc1cccc(-c2noc(C)c2C(=O)NC2CCCOC2)c1 (stereo unspecified) | -3.96
Cc1cc(C)c2[nH]c(C(=O)NCCN3CCNC3=O)c(C)c2c1 | 8.76
CC(=O)N1Cc2ccccc2C[C@H]1C(=O)N(C)CCc1ccccn1 | 8.73
Cc1ccc(C(=O)N2C[C@H](NS(C)(=O)=O)[C@@H](C(C)C)C2)cc1F | -43.88
O=C(C1CC=CC1)N1C[C@H]2CN(Cc3ccncc3)C(=O)[C@H]2C1 | 30.57
Cn1cc(CNC2CCc3c(ccc(=O)n3Cc3cccnc3)C2)cn1 (stereo unspecified) | 17.69
CCC[C@@H]1CN(C(=O)c2c(F)ccc(C)c2Cl)C[C@H]1C(=O)O | 2.3
CCCc1nc(CNCC2CCCN2c2cccnn2)no1 (stereo unspecified) | 19.76
CCC(C)c1cc(C(=O)N(CC(=O)NC)c2cccc(F)c2)on1 (stereo unspecified) | -7.58

Compound | INHIBITION [%]
Cc1nn(-c2ccccc2)cc1C(=O)N1CCCN2CCCC2C1 (stereo unspecified) | 20.11
CCc1c(C)nc(SCc2ccccn2)[nH]c1=O | 50.67
Cc1ccc(-c2ncc(C(=O)N3CCN4CCCCC4C3)c(O)n2)cc1 (stereo unspecified) | 60.9
CN(C)[C@@H]1CN(C(=O)COc2cccc(F)c2)C[C@H]1O | -0.83
CNc1cc2c(nn1)CCN(C(=O)c1ccc3c(c1)CCC3)C2 | 29.12
COc1ccc(CCC(=O)N(C(C)C)C2CCOCC2)cc1 | 20.76
CCCOC(C)C(=O)N1CCC(O)(c2ccc3nc(C)ccc3c2)CC1 (stereo unspecified) | 52.66
NC1CCCCN(Cc2cc(-c3ccccc3OC(F)(F)F)no2)C1 (stereo unspecified) | 28.63
CS(=O)(=O)N1CCCC1c1cccc(Nc2nccs2)n1 (stereo unspecified) | 69.91
Cn1c(N2CCOCC2)nc2cc(C(=O)N3CCC(O)(CO)C3)ccc21 (stereo unspecified) | -2.63
CN(C)C(=O)c1nc(CN2C(=O)OC[C@@H]2c2ccccc2)no1 | 18.19
Cc1cncc(C(=O)N2CCCC(O)(CN3CCCC3)C2)c1 (stereo unspecified) | -22.01
COCCN1CCN(C(C)C(=O)Nc2ccnn2C(C)C)CC1 (stereo unspecified) | 23.86
Cc1nn(CCC#N)c(C)c1CCC(=O)N(C)Cc1ccsc1 | 35.84
CCOc1ccccc1CCNC(=O)NCC(O)c1ccsc1 (stereo unspecified) | 53.63
O=C1CC2(CCN(c3nncs3)C2)CN1c1cccc(F)c1 (stereo unspecified) | 21.75
Cc1cc(CNCC2Cn3nnc(C)c3CO2)oc1C (stereo unspecified) | 26.42
O=C(NCCc1ccsc1)c1ccoc1 | 52.08
CN1CCC(N(C)C[C@H]2CC[C@@H](Cc3cccc(O)c3)O2)CC1 | -66.38
Cc1cccc(CN2CC[C@@H]3[C@@H]2CCN3C(=O)c2cc(C)on2)n1 | 26.01
Cc1ccsc1C(O)CNC(=O)Cc1ccc(S(=O)(=O)C(C)C)cc1 (stereo unspecified) | 16.03
Cc1nc(CN2CCCC(NCc3ccsc3)C2)no1 (stereo unspecified) | 20.28
Cc1cc(C)cc(CN2CCN(Cc3cccc(CCN)c3)CC2=O)c1 | 61.75
